From PubChem BioAssay AID1159580 (chemical genetic matrix, 2015)
Where “and” joins values, the source holds several entries; their conditions need not be identical. Equal values may be shown once. The campaign covered roughly 5,500 compounds. About 2,000 (36%) were called active. About 18% were inconclusive and are not listed. Cut-off read from the data, not from the text of the source: active = normalized growth mostly below about 0.91 (no sharp cut-off); inconclusive = no clear call, values can overlap the other calls; inactive = mostly above about 0.92. This is one part of the list.

Assay: chemical genetic growth profiling, strain panel (AID 1159580);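 note: tested at 20 µM; growth read once vehicle control cultures reached saturation at 30 °C; 1 = growth at the plate median or of vehicle wells; lower values mean less growth of the strain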
Conditions: S. cerevisiae deletion strains, growth OD

Measured: normalized growth

COc1ccc(C(=O)N2CCCC2=O)cc1
inactive: locus YAL013W, strain DEP1, stronger effect = lower value 0.971 | locus YAL021C, strain ccr4, stronger effect = lower value 0.981 | locus YAL026C, strain drs2, stronger effect = lower value 0.976 | locus YAL030W, strain snc1, stronger effect = lower value 0.956 | locus YAL040C, strain CLN3, stronger effect = lower value 1.01 | locus YBL061C, strain skt5, stronger effect = lower value 0.962 | locus YBR009C, strain hhf1, stronger effect = lower value 0.969 | locus YBR021W, strain FUR4, stronger effect = lower value 1.05 | locus YBR023C, strain chs3, stronger effect = lower value 0.967 | locus YBR171W, strain sec66, stronger effect = lower value 0.96 | locus YBR229C, strain ROT2, stronger effect = lower value 0.953 | locus YBR231C, strain swc5, stronger effect = lower value 0.967 | locus YBR279W, strain paf1, stronger effect = lower value 0.987 | locus YCL011C, strain gbp2, stronger effect = lower value 0.946 | locus YCL016C, strain dcc1, stronger effect = lower value 0.976 | locus YCL029C, strain bik1, stronger effect = lower value 0.983 | locus YCL061C, strain MRC1, stronger effect = lower value 0.974 | locus YCL069W, strain vba3, stronger effect = lower value 0.985 | locus YCR088W, strain abp1, stronger effect = lower value 0.981 | locus YDL005C, strain med2, stronger effect = lower value 0.974 | locus YDL035C, strain GPR1, stronger effect = lower value 0.984 | locus YDL040C, strain nat1, stronger effect = lower value 0.984 | locus YDL074C, strain BRE1, stronger effect = lower value 0.961 | locus YDL101C, strain DUN1, stronger effect = lower value 0.952 | locus YDL134C, strain PPH21, stronger effect = lower value 0.993 | locus YDL185W, strain tfp1, stronger effect = lower value 0.964 | locus YDL192W, strain arf1, stronger effect = lower value 0.983 | locus YDR001C, strain nth1, stronger effect = lower value 0.97 | locus YDR069C, strain doa4, stronger effect = lower value 0.968 | locus YDR101C, strain arx1, stronger effect = lower value 0.989 | locus YDR137W, strain rgp1, stronger effect = lower value 0.967 | locus YDR150W, strain NUM1, stronger effect = lower value 0.968 | locus YDR159W, strain sac3, stronger effect = lower value 0.968 | locus YDR162C, strain NBP2, stronger effect = lower value 0.968 | locus YDR195W, strain ref2 1 | locus YDR297W, strain sur2, stronger effect = lower value 0.967 | locus YDR318W, strain mcm21, stronger effect = lower value 0.996 | locus YDR334W, strain swr1, stronger effect = lower value 0.939 | locus YDR335W, strain msn5, stronger effect = lower value 0.975 | locus YDR388W, stronger effect = lower value 0.999 | locus YDR392W, strain spt3, stronger effect = lower value 0.929 | locus YDR502C, strain sam2, stronger effect = lower value 0.995 | locus YEL003W, strain gim4, stronger effect = lower value 0.981 | locus YEL037C, strain rad23, stronger effect = lower value 0.979 | locus YEL061C, strain CIN8 (second series), stronger effect = lower value 0.971 | locus YEL061C, strain CIN8, stronger effect = lower value 0.983 | locus YER002W, strain NOP16, stronger effect = lower value 1 | locus YER015W, strain faa2, stronger effect = lower value 0.979 | locus YER016W, strain bim1, stronger effect = lower value 0.984 | locus YER110C, stronger effect = lower value 0.985 | locus YER111C, strain swi4, stronger effect = lower value 0.978 | locus YER155C, strain BEM2 (second series), stronger effect = lower value 0.974 | locus YER155C, strain BEM2, stronger effect = lower value 0.995 | locus YER167W, strain BCK2, stronger effect = lower value 0.983 | locus YFR010W, strain ubp6, stronger effect = lower value 0.962 | locus YGL078C, strain dbp3, stronger effect = lower value 0.985 | locus YGL086W, strain mad1, stronger effect = lower value 0.987 | locus YGL167C, strain pmr1, stronger effect = lower value 0.96 | locus YGL173C, strain kem1, stronger effect = lower value 0.961 | locus YGL227W, strain vid30, stronger effect = lower value 0.971 | locus YGL240W, strain doc1, stronger effect = lower value 0.992 | locus YGL248W, strain PDE1, stronger effect = lower value 0.977 | locus YGL253W, strain hxk2, stronger effect = lower value 0.976 | locus YGR078C, strain PAC10, stronger effect = lower value 0.973 and 1 | locus YGR135W, strain pre9, stronger effect = lower value 0.981 | locus YGR229C, strain SMI1, stronger effect = lower value 0.994 and 1.02 | locus YGR252W, strain gcn5, stronger effect = lower value 1.05 | locus YHR013C, strain ard1, stronger effect = lower value 0.962 | locus YHR027C, strain rpn1, stronger effect = lower value 0.956 | locus YHR030C, strain SLT2, stronger effect = lower value 0.992 | locus YHR079C, strain IRE1 (second series), stronger effect = lower value 0.991 | locus YHR094C, strain hxt1, stronger effect = lower value 0.991 | locus YHR129C, strain ARP1, stronger effect = lower value 0.992 | locus YHR142W, strain chs7, stronger effect = lower value 0.91 | locus YHR200W, strain rpn10, stronger effect = lower value 0.989 | locus YIL066C, strain RNR3, stronger effect = lower value 0.986 | locus YIL073C, strain SPO22, stronger effect = lower value 1.01 | locus YIL125W, strain kgd1, stronger effect = lower value 0.992 | locus YIR030C, strain dcg1, stronger effect = lower value 0.981 | locus YJL092W, strain hpr5, stronger effect = lower value 0.975 | locus YJL095W, strain BCK1 (second series), stronger effect = lower value 0.973 | locus YJL095W, strain BCK1, stronger effect = lower value 1 | locus YJL115W, strain asf1, stronger effect = lower value 0.957 | locus YJL129C, strain trk1, stronger effect = lower value 1.01 | locus YJL134W, strain LCB3, stronger effect = lower value 0.977 | locus YJL154C, strain vps35, stronger effect = lower value 0.975 | locus YJL164C, strain tpk1, stronger effect = lower value 0.985 | locus YJL166W, strain qcr8, stronger effect = lower value 0.945 | locus YJL168C, strain set2, stronger effect = lower value 0.992 | locus YJL187C, strain SWE1 (second series), stronger effect = lower value 0.98 | locus YJL187C, strain SWE1, stronger effect = lower value 0.975 | locus YJR043C, strain POL32, stronger effect = lower value 1
